In PubChem BioAssay (NCI):
The panel holds about 83,000 compounds, 20% with a hit somewhere; the sample as a whole holds those more often.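 Note: values are percent growth. 100 is the growth of untreated cells, values between 100 and 0 indicate rising inhibition; between -100 and 0 indicates cell death.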 Unmarked numbers belong to inactive results. Calls of active or inactive are those of the source. How the source made its calls: active means growth percent below 10; inactive means the rest.

system: HL-60(TB) leukemia; test: NCI-60 one-dose screen, 48 h (100 = growth as untreated, 0 = no growth, -100 = all killed); conditions: 10 µM unless noted

Q: For `C#CCn1c(-c2cc(OC)c(OC)cc2Br)nc(-c2ccccc2)c1-c1ccccc1`, which growth is on record?
A: The growth was 24.5%.

Q: For `CCN(CC)CCOc1ccc(/C(=C(\Cl)c2ccccc2)c2ccccc2)cc1`, which growth is on record?
A: Its growth is 75.9%.

Q: How did the growth turn out when `O=C1NCN(c2ccccc2)C12CCN(CCCC(c1ccc(F)cc1)c1ccc(F)cc1)CC2` was run?
A: Its growth is 32.6%.

Q: `CCCCCC(C)(O)C(C(=O)O)c1ccccc1` (stereo unspecified) was tested. Which growth did it give?
A: The growth was 110%.

Q: For `O=C(Cn1nnc2ccccc21)Nc1ccc(-c2nc3ccccc3s2)cc1`, which growth is on record?
A: Its growth is 90.8%.

Q: For `Nc1nc(N)c2cc(NCc3ccc(Cl)c(Cl)c3)ccc2n1`, which growth is on record?
A: Its growth is -65.7% (active).

Q: With `O=S(=O)(O)c1ccc(F)cc1` as the compound, how does the growth read?
A: The growth was 93.8%.

Q: `CC[C@H](Nc1ncnc2nc[nH]c12)c1nc2cccc(NCc3ccc(C(=O)NO)nc3)c2c(=O)n1-c1ccccc1` was tested. Which growth did it give?
A: Its growth is 17.8%.

Q: For `Cc1nn(-c2ccccc2)c(-n2ccnc2)c1/C=N/Nc1nc(-c2ccc(F)cc2)cs1`, which growth is on record?
A: Its growth is 94.4%.

Q: For `CCCCCC(CCC)COC(=O)c1ccc(OC)cc1` (stereo unspecified), which growth is on record?
A: The growth was 90.5%.

Q: How did the growth turn out when `COc1cccc(-c2nc3sccn3c2-c2cccc(S(C)(=O)=O)c2)c1` was run?
A: The growth was 98.3%.

Q: With `Fc1ccccc1C1c2ccccc2-c2nccn21` (stereo unspecified) as the compound, how does the growth read?
A: The growth was 76.5%.

Q: Which growth does the source give for `C#C[C@@]1(O)[C@@H](CO)O[C@@H](n2cc(Br)c3c(Cl)ccnc32)[C@@H]1O` here?
A: The growth was -46.5% (active).

Q: `CC/C=C\C/C=C/C=C1/C(=O)C=C[C@@H]1C/C=C\CCCC(=O)OC` was tested. Which growth did it give?
A: Its growth is 8.98% (active).

Q: With `CCOC(=O)CC(=O)c1c(C)cc(C)cc1C` as the compound, how does the growth read?
A: The growth was 90.8%.

Q: `O=C(O)C(CCc1ccccc1)NCc1ccccc1` (stereo unspecified) was tested. Which growth did it give?
A: Its growth is 110%.
